This passage reports binding signal results from publication doi:10.1101/2024.03.05.583629.

Chain of pT7_6His-AlfaTag-HOXD13 (P35453 263-343): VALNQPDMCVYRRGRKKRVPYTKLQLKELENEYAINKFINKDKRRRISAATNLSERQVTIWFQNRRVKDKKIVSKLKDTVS

The assay has as its target pT7_6His-AlfaTag-HOXD13 (human, UniProt P35453 263-343). The experiment in a line: PADIT-seq. As to conditions: dsDNA, one strand shown.
For “CTCGAGGATATCAAGATCTGGCCTCGGCGCGCCGGCGGGAACCTCTAGCTAGCCGACTCACTATAGGGATAATCGCCCTGAGCAAAGACC”, the binding signal was -1.04 ± 0.18 log2FC.

Sequence “CTCGAGGATATCAAGATCTGGCCTCGGCCGCTTACGCGGAACCTCTAGCTAGCCGACTCACTATAGGGATAATCGCCCTGAGCAAAGACC” had a binding signal of -0.713 ± 0.125 log2FC.

For “CTCGAGGATATCAAGATCTGGCCTCGGCCCAATAAAAGGAACCTCTAGCTAGCCGACTCACTATAGGGATAATCGCCCTGAGCAAAGACC”, the binding signal came out at 2.95 ± 0.095 log2FC.

On to “CTCGAGGATATCAAGATCTGGCCTCGGCTTAATAAAAGGAACCTCTAGCTAGCCGACTCACTATAGGGATAATCGCCCTGAGCAAAGACC”, for which the binding signal turned out to be 2.67 ± 0.0794 log2FC.

The sequence “CTCGAGGATATCAAGATCTGGCCTCGGCAATATAAAAGGAACCTCTAGCTAGCCGACTCACTATAGGGATAATCGCCCTGAGCAAAGACC” came in with a binding signal of 2.41 ± 0.0826 log2FC.

As for “CTCGAGGATATCAAGATCTGGCCTCGGCGTTTTACTCGGAACCTCTAGCTAGCCGACTCACTATAGGGATAATCGCCCTGAGCAAAGACC”, the binding signal was 0.701 ± 0.0889 log2FC.

“CTCGAGGATATCAAGATCTGGCCTCGGCGATGTAAAAGGAACCTCTAGCTAGCCGACTCACTATAGGGATAATCGCCCTGAGCAAAGACC” returned a binding signal of 0.79 ± 0.0749 log2FC.

On to “CTCGAGGATATCAAGATCTGGCCTCGGCGTTTTATATGGAACCTCTAGCTAGCCGACTCACTATAGGGATAATCGCCCTGAGCAAAGACC”, for which the binding signal was found to be 3.04 ± 0.0717 log2FC.

With “CTCGAGGATATCAAGATCTGGCCTCGGCCGCCCAGCCGGAACCTCTAGCTAGCCGACTCACTATAGGGATAATCGCCCTGAGCAAAGACC”, the binding signal is -0.832 ± 0.147 log2FC.

For “CTCGAGGATATCAAGATCTGGCCTCGGCACGGTAAAAGGAACCTCTAGCTAGCCGACTCACTATAGGGATAATCGCCCTGAGCAAAGACC”, the binding signal was 0.528 ± 0.077 log2FC.
